From PubChem BioAssay
Compounds with a hit are over-represented: about 27% of the library has one in this group of screens.
CYP2C19 act = increases human CYP2C19 enzyme activity | AID 1025 | P33261 | activation factor at 5 µM | recombinant CYP2C19, luciferin-H EGE luminescence; hits give high values; 0 = fully inhibited enzyme, 1 = untreated enzyme | 96,000 tested, under 10 active;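 active = activation factor of at least 2 at 5 µM in the primary screen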;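 also: 0 = wells with 2.5 mM tranylcypromine and 1 = vehicle-only wells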
Target sequence (P33261 whole entry, looked up): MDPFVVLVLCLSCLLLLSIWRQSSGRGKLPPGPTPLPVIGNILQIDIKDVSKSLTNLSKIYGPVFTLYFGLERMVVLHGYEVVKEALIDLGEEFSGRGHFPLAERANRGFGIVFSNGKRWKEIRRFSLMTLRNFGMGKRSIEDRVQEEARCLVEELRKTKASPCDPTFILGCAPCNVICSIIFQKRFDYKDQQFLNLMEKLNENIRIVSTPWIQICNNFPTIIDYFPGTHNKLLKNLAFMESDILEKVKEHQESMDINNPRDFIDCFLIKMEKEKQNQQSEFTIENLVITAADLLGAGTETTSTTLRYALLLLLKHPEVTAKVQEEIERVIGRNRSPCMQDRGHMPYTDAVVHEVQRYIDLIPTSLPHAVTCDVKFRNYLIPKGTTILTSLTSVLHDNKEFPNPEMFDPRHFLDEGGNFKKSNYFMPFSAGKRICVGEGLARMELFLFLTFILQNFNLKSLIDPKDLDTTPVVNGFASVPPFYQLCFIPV
CYP2C9 inh = human CYP2C9 inhibition | CYP2C9 Supersomes, luciferin-H conversion, luminescence | inhibition, % at 5 µM | 20% of 96,000 active;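 active = blocking of liver enzyme CYP2C9 beyond about 50% at 5 µM, limit read from the data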
CYP2C9 activ = activators of human CYP2C9; P11712; 1.4% of 96,000 active; recombinant CYP2C9, luciferin-H conversion, luminescence; hits give high values; factor 1 = untreated enzyme, 0 = blocked; activation factor at 5 µM;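 active = activation factor of 2 or more for CYP2C9 at a 5 µM dose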;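 also: 0 = sulfaphenazole-blocked wells and 1 = vehicle-only wells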
Cav32 inh = inhibitors of human Cav3.2 T-type calcium channel. Cav3.2-expressing cells, Fluo-4 calcium fluorescence FDSS; hits give low values. B-score at 10 µM. 4% of 100,000 active. AID 449739;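 active = single-dose well whose peak fluorescence ratio is a statistical outlier from its plate by either plate-standardised score or position-corrected B-score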
CYP2C19 inh = human CYP2C19 inhibition; AID 778; inhibition, % at 5 µM; 21% of 96,000 active; CYP2C19 Supersomes, luciferin-H EGE luminescence, 30 min;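 active = CYP2C19 inhibition above a set limit at 5 µM in the primary screen, cut at about 50% in these data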;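 also: plate controls were negative control wells for no effect and 2.5 mM tranylcypromine positive control for full effect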
* = called active by the depositor; . = not tested or not shown.

SMILES | CYP2C19 act | CYP2C9 inh | CYP2C9 activ | Cav32 inh | CYP2C19 inh
CCCCCN(C(=O)NC(=O)Nc1nncs1)S(C)(=O)=O | 0.9 | 60.8* | 0.4 | -2.24 | 7.1
O=C(CCCOc1ccccc1)Nc1nnc(C2CCCO2)s1 (centres undefined) | 0.4 | 55.5* | 0.4 | 0.00633 | 63.8*
CN(C)c1ccc(CNn2cnnc2SCc2ccc(F)cc2)cc1 | 0 | 62.6* | 0.4 | -0.0549 | 98.4*
CC(C)(C)NC(=O)CN(C(=O)CNS(=O)(=O)c1ccccc1)c1ccc2c(c1)OCCO2 | 0.8 | 21.4 | 0.8 | -1.37 | 16.4
Cc1c(N2C(=O)CSC23C(=O)Nc2ccccc23)c(=O)n(-c2ccccc2)n1C (centres undefined) | 0.8 | -2.7 | 1 | -0.0407 | 21.9
CCC(C)(C)NC(=O)CN(C(=O)CNS(=O)(=O)c1ccc(C)cc1)c1ccc2c(c1)OCCO2 | 0.7 | 53.7* | 0.5 | . | 28.9
C#CCOc1c(Br)cc(/C=N/O)cc1OCC | 0.5 | 72.2* | 0.3 | -0.54 | 47.4
O=C(c1ccc(Br)o1)N1CCN(c2ncccn2)CC1 | 0.8 | 26.1 | 0.7 | 0.399 | 16.9
O=C(Nc1ccc(Cl)cc1Cl)C1CCC(=O)N1Cc1ccccc1Cl (centres undefined) | 0.5 | 33.4 | 0.7 | . | 50.9*
COc1ccc(-c2nnc3sc(C4CCCCC4)nn23)cc1OC | 0.7 | 27.2 | 0.7 | 1.76 | 28.1
COC1Cc2ccccc2N(C(=O)N2CCN(CCO)CC2)c2ccccc21 (centres undefined) | 0.7 | -5.0 | 1.1 | . | 31.6
CCCNC(=O)Nc1ccc2c(c1)N(C)C(=O)c1ccccc1S2 | 0.6 | 78.9* | 0.2 | -0.0275 | 41.2
C=CCn1c(SCc2ccccc2C#N)nnc1-c1cc(Br)ccc1O | 0 | 78.3* | 0.2 | -2.89 | 99.2*
COCCn1c(C)cc(C(=O)CSc2nc(C)cc(C)c2C#N)c1C | 0.2 | -13.9 | 1.1 | -0.414 | 78.3*
O=C(Nc1ccccc1)C1=C[C@H](c2coc3ccccc3c2=O)C[C@H](OCCCCO)O1 | . | . | . | 0.483 | .
Cc1ccc(C(Sc2ccccc2)C(Cn2cncn2)C(=O)c2ccccc2)cc1 (centres undefined) | 0.1 | 63.0* | 0.4 | 0.739 | 91.8*
Cc1ccc(NC(=O)CCSc2nnnn2-c2ccc3c(c2)OCO3)cc1C | 0.3 | 49.1 | 0.5 | -5.07* | 74.0*
CCNC(=S)N(Cc1ccc2c(c1)OCO2)C1CC(=O)N(c2ccc(F)cc2)C1=O (centres undefined) | 0.1 | 71.0* | 0.3 | -7.05* | 93.8*
NC(=O)CC(NC(=O)c1cccc(Br)c1)c1ccc(N2CCC(N3CCCC3)CC2)c([N+](=O)[O-])c1 (centres undefined) | . | . | . | -0.29 | .
COc1ccc(-c2nnc3n2N=C(C)CS3)cc1OC | 1 | -2.5 | 1 | 0.306 | 1.1
O=C(CSc1nnc(COc2cccc3ccccc23)o1)N1CCN(C(=O)c2ccco2)CC1 | . | . | . | 0.537 | .
COc1ccc(C2(O)CCN(CC(=O)Nc3nccs3)CC2)c(OC)c1 | 0.6 | 14.1 | 0.9 | -4.66* | 42.3
O=C(NS(=O)(=O)c1ccccc1)c1ccccc1F | 1.1 | 14.1 | 0.9 | 1.04 | -7.9
CCC(C)(C)NC(=O)C(c1ccc(OC)cc1)N(Cc1cccs1)C(=O)CCC(=O)Nc1cc(C)on1 (centres undefined) | . | . | . | -5.5* | .
O=C(NCc1ccccc1)c1onc(CSc2ccccn2)c1C(=O)NCc1ccccc1 | . | . | . | -1.6 | .
SMILES | CYP2C19 act | CYP2C9 inh | CYP2C9 activ | Cav32 inh | CYP2C19 inh
COC(=O)c1ccccc1NC(=O)CSc1nnc(-c2ccc(OC)cc2)n1C | . | . | . | 0.485 | .
O=C(Nc1ccc(F)cc1F)c1ccco1 | 1.1 | 5.5 | 0.9 | 0.0777 | -5.6
Cc1ccc(/C=C(\C#N)C(=O)Nc2c(C)cccc2C)s1 | 0.9 | 64.2* | 0.4 | -1.83 | 13.4
C=CCn1c(SCc2ccccc2)nc2scc(-c3ccc(C)o3)c2c1=O | 0.9 | 26.9 | 0.7 | -0.684 | 11.6
CCc1ccc(N(C(=O)CCC(=O)Nc2cc(C)on2)C(C(=O)NC2CCCC2)c2ccco2)cc1 (centres undefined) | . | . | . | -2.79 | .
Cn1cc(Cl)c(C(=O)Nc2nc3ccccc3s2)n1 | 0.5 | -6.0 | 1.1 | 0.00712 | 53.8*
Cc1ccc(C)c(N2CCN(C(=O)CNS(=O)(=O)c3cccs3)CC2)c1 | 0.5 | 50.2* | 0.5 | 0.217 | 54.2*
COc1cccc(C(=O)N2CCN(Cc3cc(Br)ccc3OC)CC2)c1 | . | . | . | -2.27 | .
NC(=S)c1cc2ccc(O)cc2oc1=O | 0.7 | 12.9 | 0.9 | . | 29.0
Fc1ccccc1N1CCN(c2cnc3ccccc3n2)CC1 | 0.7 | 8.0 | 0.9 | -0.047 | 25.4
Nc1nnc(CCS(=O)(=O)c2cc(Cl)ccc2Cl)s1 | 1 | 0.9 | 1 | 0.47 | -1.9
O=C(NC1CCCC1)C(c1ccncc1)N(Cc1ccccc1)C(=O)Cc1cccs1 (centres undefined) | 0.4 | 39.4 | 0.6 | 0.611 | 60.8*
